Assay outcomes as filed in PubChem BioAssay.
Compounds with a hit are over-represented: about 2.1% of the library has one in this group of screens.
D2 PAM-1 = positive allosteric modulators of human D2 dopamine receptor. P14416. DiscoveRx D2 beta-arrestin cells, luminescence, 90 min; 100% = 57 uM dopamine signal. potentiation, % (no concentration beside the values). 360,000 compounds, 0.23% hits. AID 624464; in the data active = potentiation above about 50%; inconclusive = mostly about 30% to 49%
Target sequence (P14416 whole entry, looked up): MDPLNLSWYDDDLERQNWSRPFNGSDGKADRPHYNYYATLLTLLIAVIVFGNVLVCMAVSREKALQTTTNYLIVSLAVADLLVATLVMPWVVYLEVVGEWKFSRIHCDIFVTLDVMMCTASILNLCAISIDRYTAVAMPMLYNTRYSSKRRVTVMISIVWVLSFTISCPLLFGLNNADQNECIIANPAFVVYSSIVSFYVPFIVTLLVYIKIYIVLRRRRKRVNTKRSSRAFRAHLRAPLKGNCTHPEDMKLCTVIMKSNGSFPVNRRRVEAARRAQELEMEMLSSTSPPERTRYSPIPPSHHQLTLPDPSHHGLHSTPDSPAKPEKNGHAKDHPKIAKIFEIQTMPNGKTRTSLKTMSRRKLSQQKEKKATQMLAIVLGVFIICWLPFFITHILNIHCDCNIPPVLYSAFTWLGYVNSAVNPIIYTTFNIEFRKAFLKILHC
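D2 cells co-treated with compound plus 50 nM dopamine (EC20) for 90 min at 37 deg C to detect potentiation. Beta-arrestin recruitment was read as enzyme-fragment luminescence after 1 h at ambient temperature. Full response was set by 57 uM dopamine.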
LDHA inh = inhibitors of human lactate dehydrogenase A; AID 1347041; 480,000 compounds, 0.15% hits; activity change, % (values are at about 110 or 230 µM); P00338; purified LDHA, NADH/diaphorase-resazurin fluorescence; stronger effect = lower value; in the data active = activity change below about -30%; inconclusive = mostly about -25% to -30%;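 also: plate controls were DMSO wells for no effect and wells without enzyme for full effect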
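Human LDH5 (2 nM) was incubated with 0.06 mM NADH and 0.2 mM pyruvate for 5 min at room temperature in Tris pH 7.4. Remaining NADH was coupled through diaphorase/resazurin, and resorufin fluorescence was read at 0 and 20 min.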
D2 antag = D2 dopamine receptor (human) antagonism | 340,000 compounds, 2% hits | AID 485344 | inhibition, % at 10 µM | HEK293 TREx D2 cells, calcium flux, dopamine EC80 | P14416; in the data active = inhibition above about 30%; inactive = below that, where a call was filed; also: 0% is about no effect
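Read-out: kinetic calcium fluorescence (1 cycle/s) in inducible HEK293 T-REx D2 cells after an EC80 dopamine addition that followed 180 s compound preincubation. Loss of the dopamine response indicates antagonism.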
D2 ag-1 = activates the human D2 dopamine receptor. P14416. HEK293 T-REx D2 cells, calcium flux agonist mode. activation, % at 2 µM. 340,000 compounds, 0.53% hits. AID 485358;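 active = activation over 3 SD above normal in the single-dose calcium agonist read, cut at about 30% in these data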; also: 0% is about no effect
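Tetracycline-induced HEK293 Trex cells with D2 receptor force-coupled to calcium signaling, plated overnight at 30 C and loaded with no-wash calcium dye. Calcium flux read kinetically for 180 s after compound addition; responses flag agonists.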
D2 PAM-2 = positively modulates the human D2 dopamine receptor allosterically; P14416; HEK293 T-REx D2, calcium flux, EC20 dopamine potentiation; potentiation, % at 10 µM; 340,000 compounds, 0.34% hits; AID 485347;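 active = potentiation over 3 SD above the plate norm, cut at about 30% in these data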; also: 0% is about no effect
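Potentiation of an EC20 dopamine calcium response is measured in a force-coupled, tetracycline-inducible Hek293 Trex D2 line. Compound-only kinetic reads over 180 s flag agonists before dopamine addition.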
D2 ag-2 = activates the human D2 dopamine receptor | activation, % (no concentration beside the values) | P14416 | DiscoveRx PathHunter D2 beta-arrestin, luminescence, 90 min; 100% = 57 uM dopamine signal | 360,000 compounds, 0.084% hits; in the data active = activation above about 40%; inconclusive = between about 15% and that limit
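Agonist mode: compounds alone added to overnight-plated D2 PathHunter cells for 90 min at 37 C, with 57 uM final dopamine (EC100) defining full response. Beta-arrestin recruitment detected by chemiluminescent reagent, read after 1 h at ambient temperature.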
Starred values were filed as active, the others as inactive; ? = inconclusive; · = not tested or not shown.

SMILES	D2 PAM-1	LDHA inh	D2 antag	D2 ag-1	D2 PAM-2	D2 ag-2
COc1ccc(OC)c(-c2cc(C(=O)Nc3cc(C)on3)no2)c1	-19	-9	38*	-1	-40	-2
c1csc(CN2CCOCC2)c1	-4	-31*	-24	0	-10	-1
CC1CCCN(CC2CCCCCN2)C1 (stereo not drawn)	·	3	·	·	·	·
CCOC(=O)C1CCN(C(=O)c2cc(S(=O)(=O)N3CCCCCC3)ccc2OC)CC1	-10	-4	38*	-1	10	-3
C=CCN1C=CC(=CC=C(C#N)C#N)C=C1	-17	-2	7	53*	6	0
NS(=O)(=O)c1ccc(CCNC(=O)COc2ccc3c4c(c(=O)oc3c2)CCC4)cc1	-14	-5	5	0	40*	-1
O=C(COC(=O)c1cnccn1)NCCc1ccc(Cl)cc1Cl	-12	0	-36	-1	4	-5
O=C(CSCC(O)c1ccccc1)c1c[nH]c2ccccc12 (stereo not drawn)	·	1	·	·	·	·
CCOc1ccccc1N1CCN(CC(O)COCc2cccs2)CC1 (stereo not drawn)	-19	-4	68*	8	-28	-3
CC(=O)c1cccc(CN2CCC(C(=O)Nc3cccc(-c4ccn[nH]4)c3)CC2)c1	-34	2	-31	0	-18	-3
COc1ccc(C2c3ccc4ccccc4c3Oc3ncn(CCO)c(=N)c32)cc1OC (stereo not drawn)	4	-4	·	·	·	-1
S=c1[nH]nc(-c2ccc(Cl)cc2)n1Cc1ccccc1	-4	1	10	0	-12	3
COc1ccccc1NS(=O)(=O)c1ccc(NN=C2CCCC2)c([N+](=O)[O-])c1	15	-3	34*	-1	3	0
CCOc1ccccc1NC(=O)N(C)Cc1nc(-c2ccccc2C)oc1C	·	21	·	·	·	·
Cc1cc(N2CCOCC2)nc2ccc(NC(=O)CCC(=O)N3CCN(c4ccccc4)CC3)cc12	-4	-6	-9	2	31*	0
C(#CC1CCCCC1)c1ccc2c(c1)COc1c3ccccc3nn1-2	5	2	2	0	34*	1
C=CCNc1ccc(C(F)(F)F)cn1	·	1	·	·	·	·
COc1ccc(N(CC(=O)N/N=C/c2cc(Br)c(C)o2)S(=O)(=O)c2ccc(NC(C)=O)cc2)cc1	-11	0	3	1	-9	-2
COc1ccccc1C(=O)NCCC(=O)NC(C)c1ccc(-n2ccnc2)cc1 (stereo not drawn)	-15	-2	33*	0	-2	-3
CC1CCN(CCc2nc3cc(NS(=O)(=O)c4ccc(F)cc4)ccc3n2C)CC1	-40	-4	36*	-1	·	-1
COc1ccc(/C=N/NC(=O)c2cc(-c3ccccc3OC)nc3ccccc23)cc1COC(C)=O	-33	-1	2	-1	1	-2
O=C(/C=C\c1cccs1)N1CCN(Cc2ccc3c(c2)OCO3)CC1	-11	-10	4	-1	·	-1
COc1ccc(NS(=O)(=O)c2cc(NC(=O)CCNC(C)=O)ccc2N2CCCCC2)cc1	-2	0	37*	0	4	2
Cc1ccc(Cc2cnc(NC(=O)CN3CCOCC3)s2)cc1Cl	1	-3	-4	1	10	-1
O=S(=O)(CC(O)(c1ccccc1)c1ccccc1)CC(O)(c1ccccc1)c1ccccc1	-1	-14	·	·	·	-1
SMILES	D2 PAM-1	LDHA inh	D2 antag	D2 ag-1	D2 PAM-2	D2 ag-2
COc1ccccc1N1CCN(S(=O)(=O)c2c(C)[nH]c(C)c2C(=O)N2CCCCC2)CC1	-7	-1	4	1	-3	-6
CC(Sc1nc(-c2cccs2)nc2ccccc12)C(=O)NC(C)(C)C (stereo not drawn)	·	-9	·	·	·	·
NC(=O)c1ccsc1NC(=O)C1CCCN1S(=O)(=O)c1ccc(Cl)cc1 (stereo not drawn)	-4	3	6	0	-3	-5
CON(C)S(=O)(=O)c1cccc(C(=O)Nc2ccc(S(=O)(=O)NC3=NCCCCC3)cc2)c1	-18	-3	33*	-1	-4	0
O=C(c1ccc(Cl)cc1Cl)C(Br)C(O)C(Cl)(Cl)Cl (stereo not drawn)	·	-5	·	·	·	·
O=C(Nc1cc(C(F)(F)F)ccc1N1CCOCC1)c1cncc(Br)c1	-3	7	31*	0	-6	0
O=C(Nc1ccc(F)cc1)C(c1ccccc1)N1CCN(S(=O)(=O)c2ccc3ccccc3c2)CC1 (stereo not drawn)	-10	-5	37*	1	-2	1
CCOC(=O)c1ccc(/C=C/c2ccccn2)cc1	·	-2	·	·	·	·
Brc1cccc[n+]1CCC[n+]1ccccc1Br	·	-65*	·	·	·	·
FC(F)(F)c1cccc(CN2CCC(c3cc(-c4cccs4)n[nH]3)CC2)c1	-16	0	84*	0	-33	3
Cc1[nH]c2c(C)cccc2c1CCNC(=O)c1ccc2c(c1[N+](=O)[O-])C(=O)c1ccccc1C2=O	93*	14	-5	0	-7	?
CCc1ccc(NC(=O)c2nc3ccccc3nc2N2CCN(C)CC2)cc1	·	1	·	·	·	·
CCCCc1nc(N2CCN(C(=O)c3ccco3)CC2)c(C#N)c2c1CCCC2	-2	3	31*	1	2	0
O=C(Nc1ccccc1)c1cccc(N2C(=O)C3C4C=CC(C5CC45)C3C2=O)c1 (stereo not drawn)	-2	-7	32*	1	0	2
O=C(O)C(c1c[nH]c2cccc(Cl)c12)N1CCN(Cc2cccc(Cl)c2)CC1 (stereo not drawn)	·	-10	·	·	·	·
Cc1cccn2c(=O)cc(CSc3ccccc3NC(=O)c3ccccc3Cl)nc12	·	-32*	·	·	·	·
COc1ccc(OC)c(CN2CCN(c3ccccc3OC)CC2)c1	-20	-11	-2	0	-3	-2
CCCC(C)(C)NC(=O)Cc1ccc(OC)c(OC)c1	·	-2	·	·	·	·
COc1ccccc1/C=C/CN1CCC(Oc2cc(C(=O)NC3CC3)ccc2OC)CC1	1	-7	59*	-1	-20	-5
Cc1c(Cl)cccc1NC(=O)CCN1CCCCCC1	-29	-6	21	0	-17	-3
N=c1nnc(-c2ccc(Cl)cc2)cn1O	·	6	·	·	·	·
COc1ccc(Cl)cc1NC(=O)NCC1CCN(C(=O)OC(C)(C)C)CC1	-16	-4	95*	-1	-33	-8
O=[N+]([O-])c1cc(S(=O)(=O)Nc2cccc(Cl)c2)ccc1N/N=C/c1ccccc1C(F)(F)F	·	9	·	·	·	·
